Rows were chosen to be rich in hits. Some 21% of all compounds tested hit in one or more screens of this group.
Pf growth 96h: P. falciparum growth inhibition at 96 hours | P. falciparum luciferase reporter growth, 96 h | Potency, µM (doses to about 28.7 µM), inactives show at the highest dose activity change, negative = inhibition, usual class: inhibitors | hit rate 6.9% among 320,000; also: potency is read from the fitted curve at half-maximal effect; % is scaled to controls: 0 for no effect and ±100 for the full control effect
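Erythrocytes infected with luciferase-expressing P. falciparum were dispensed at 2% hematocrit and 0.05% parasitemia (final), then incubated with compounds 96 hours at 37 C in 5% CO2. Luminescence after detection reagent addition reported growth.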
Shiga toxin inh: Shiga toxin inhibition | Vero cells, Shiga toxin protein synthesis inhibition reporter | inhibition, % at 38.7 µM | hit rate 9.2% among 290,000 | AID 2315; in the data active = inhibition mostly above about 28%, no sharp cut-off; inactive = mostly below about 43%; also: 0% is about no effect
Pf growth 48h: inhibits P. falciparum growth in the first generation, 48 h. P. falciparum luciferase growth in erythrocytes, 48 h. Potency, µM (top dose mostly 28.7 µM), inactives show top-dose activity change, negative = inhibition, most hits filed as inhibitors. hit rate 5.9% among 310,000. AID 504832; also: potency is read from the fitted curve at half-maximal effect; % is scaled to controls: 0 for no effect and ±100 for the full control effect
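Parasite viability was followed by luminescence of a genomically integrated firefly luciferase. Cultures held 0.1% parasitemia at 2% hematocrit (final), incubated under 5% CO2 at 37 C.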
CHX counter: counter-screen hit for Shiga toxin inhibitors, cycloheximide; max response, %; cell reporter, cycloheximide protein synthesis inhibition counterscreen; hit rate 12% among 300,000; AID 2314; in the data active = max response mostly above about 13%, no sharp cut-off; inactive = mostly below about 14%; also: read at 38.3 µM for the half of the compounds with a filed dose; 0% is about no effect
Giardia FBPA inh: blocks Giardia fructose-bisphosphate aldolase activity. purified Giardia FBPA. hit rate 0.71% among 290,000. A8B2U2. Potency, µM (top dose mostly 59.6 µM), inactives show at the highest dose activity, negative = inhibition, most hits filed as inhibitors. AID 2451; also: potency is read from the fitted curve at half-maximal effect; % is scaled to controls: 0 for no effect and ±100 for the full control effect; nearly all actives have a fitted effect of over 55% in size
Target sequence (A8B2U2 whole entry, looked up): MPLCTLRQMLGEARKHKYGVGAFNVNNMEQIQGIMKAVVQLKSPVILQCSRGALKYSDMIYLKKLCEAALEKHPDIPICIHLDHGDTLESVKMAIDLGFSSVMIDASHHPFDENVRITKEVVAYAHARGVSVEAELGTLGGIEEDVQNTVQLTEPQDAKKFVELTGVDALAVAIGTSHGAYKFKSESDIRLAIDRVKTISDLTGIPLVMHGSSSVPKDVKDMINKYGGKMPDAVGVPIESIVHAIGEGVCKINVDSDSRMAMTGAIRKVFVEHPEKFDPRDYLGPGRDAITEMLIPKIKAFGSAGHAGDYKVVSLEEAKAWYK
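40 nM FBPA preincubated 10 min at RT with compound (up to 57.5 uM final), then substrate plus GAPDH/TPI/NAD/arsenate coupling and diaphorase/resazurin added. Fluorescence read after 20 min at RT, 525/598 nm.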
NS1 inh: influenza NS1 inhibition; hit rate 0.4% among 270,000; Potency, µM (doses to about 46.1 µM), for the others: top-dose activity, positive = more growth; calls by dose curve; also: potency is read from the fitted curve at half-maximal effect; actives are rising curves; nearly all actives have a fitted effect of over 50% in size
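S. cerevisiae expressing influenza A NS1, grown in glucose, washed, then diluted 1:100 into pH 6.0 -URA galactose medium with 23 nl compound. Growth recovery read as OD600; NS1-free strain serves as control.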
* = called active by the depositor; ? = inconclusive; / = no result given; [ ] = remark or other dose. Unless noted, calls follow the shape of the dose curve; as a rule, active = well fitted curve in the direction sought with a large enough effect; inconclusive = small, poorly fitted or top-dose-only effect, or another doubt; inactive = no such curve, though single readings can be large; an effect the other way counts as inactive or inconclusive.

SMILES	Pf growth 96h	Shiga toxin inh	Pf growth 48h	CHX counter	Giardia FBPA inh	NS1 inh
COc1ccc(OC)c(/C=N/NC(=O)c2ccc3nc[nH]c3c2)c1	39%	-4	38%	-2	4%	0%
O=C(COc1ccc2ccccc2c1Br)Nc1ccncc1	32%	74*	-9%	28*	/	-12%
Cc1[nH]n(-c2ccccc2)c(=O)c1C=Nc1ccc(S(=O)(=O)N=C(N)N)cc1	20%	-10	16%	1	-5%	-3%
COc1ccc(-c2cc3ncnc(Cl)c3s2)cc1	107%	58	138%	33*	-29%	-10%
OCCN1CCN(c2ncnc3scc(-c4ccc(F)cc4)c23)CC1	-28%	-5	-10%	-1	-3%	10%
Cc1nc(SCC(=O)Nc2cccnc2Cl)nc(C)c1C	-4%	25	41%	-1	3%	/
CCC1=C(OC(=O)N(CC)CC)N2C(=O)OC(=NCCOC)[C@]2(Cc2ccccc2)[C@H]2C1=CC[C@H]1C(=O)NC(=O)[C@H]12	?	4	9.3µM*	-6	3%	-4%
CCOCCn1c(=NC(=O)CSCC(=O)Nc2cc(C)on2)sc2cc(OC)ccc21	5.2µM*	19	5.2µM*	1	/	-16%
NC(=S)N/N=C/c1c[nH]c2ccccc12	38%	38	0%	6	?	1%
Cc1nn(-c2ccccc2)c2sc(-c3nnc(SCC(=O)O)o3)cc12	?	-9	/	-3	18%	2%
N#CCCCC[N+]12CN3CN(CN(C3)C1)C2	/	/	/	/	/	0%
CC(C)Oc1ccc(CN=C(N)N=C(N)N)cc1Cl	?	-6	12µM*	-3	-5%	8%
CCN(CC)CCn1c(NCc2ccc(C)o2)nc2ccccc21	?	-12	/	-2	-9%	0%
CC1(C(=O)N2CCC(CC3CC(c4ccc(Cl)cc4)=NO3)(C(=O)NCC3CCCCC3)CC2)CC1 (stereo not given)	1.5µM*	-4	?	-1	-2%	18%
Cc1cccc(COCC(CC(C)C)N2CCN(C(=O)c3ccc(C(F)(F)F)cc3)CCC2=O)c1 (stereo not given)	?	-15	10µM*	-2	-5%	-6%
C=CCSc1n[nH]c(-c2ccc(OC)cc2)n1	/	116*	183%	61*	21%	-23%
CCOc1ccc(S(=O)(=O)N2CCN(C(=O)CCC(=O)N3CCOCC3)CC2)cc1	?	/	-15%	/	/	/
Cc1cc(NCCNC2=CC(=O)CCC2)nc2ccccc12	?	7	?	-4	5%	8%
O=C(CSc1ccc(F)cc1)Nc1ccc(N2CCOCC2)c(Cl)c1	142%	26	13%	20	/	-16%
CO[C@@H]1COC(=O)[C@H]2CCCN2C(=O)[C@@H](C)COC(=O)C/C=C\[C@H]1C	/	/	/	/	3%[12.9 µM]	/
Cc1nnc2c(N3CCN(CCO)CC3)nc3ccccc3n12	13µM*	-7	-25%	1	1%	22%
O=C(CSc1ccsc1[N+](=O)[O-])NCc1ccccc1	15µM*	112*	124%	44*	0%	/
CC(C)(C)Nc1nc(OCC(F)(F)F)nc(OCC(F)(F)F)n1	?	31*	37%	13*	2%	-1%
CN(Cc1ccccc1F)C(=O)CN1C(=O)NC2(CCc3ccccc32)C1=O (stereo not given)	2%	/	?	/	/	/
c1ccc2cc(CSCc3nc4ccccc4[nH]3)ccc2c1	?	38	13µM*	-1	-2%	-45%
SMILES	Pf growth 96h	Shiga toxin inh	Pf growth 48h	CHX counter	Giardia FBPA inh	NS1 inh
COc1cccc(-c2nnc3sc(-c4ccco4)nn23)c1	?	45	42%	39*	3%	?
O=C(Nc1cc(Cl)cc(Cl)c1)C1CCC(=O)N1Cc1ccccc1Cl (stereo not given)	?	-17	9.3µM*	-1	1%	-1%
O=C(CCCc1ccccc1)NCCC1=CCCCC1	108%	20	37%	27*	-2%	-9%
COc1ccc(-c2csc3ncnc(N4CCN(c5ccccc5OC)CC4)c23)cc1	?	-11	5.9µM*	1	13%	-24%
O=C(CCCCCN1C(=O)C2C3C=CC(C3)C2C1=O)Nc1nccs1 (stereo not given)	2.3µM*	18	/	-5	2%	1%
CC(C)NC(=O)c1ccccc1NC(=O)C1COc2ccccc2O1 (stereo not given)	-17%	14	10µM*	-5	0%	-1%
CC(C)(C)OC(=O)N1CCC(C(=O)N[C@H](C(=O)O)c2ccccc2)(c2ccccc2)CC1	0%	-3	?	1	-2%	8%
COc1ccc(-c2nnc3sc(-c4ccco4)nn23)cc1OC	/	-19	-14%	5	-10%	-3%
O=C1C=C(c2ccc3c(c2)oc2ccccc23)C[C@@H](c2ccc(Cl)cc2)C1	7%	/	26%	/	/	/
O[C@@H](COc1cccc2ccccc12)CN1CCOCC1	/	/	/	/	/	-3%
O=C(CN1C(=O)C2CC=CCC2C1=O)Nc1nnc(C2CC2)s1 (stereo not given)	14%	/	-16%	/	/	/
Cc1ccccc1C(=O)NC(CC(C)C)C(=O)OCc1cc(=O)n2cc(Br)ccc2n1 (stereo not given)	94%	36*	139%	28*	12%	-41%
O=C(NC(NC(=S)Nc1ccc(Cl)cc1)C(Cl)(Cl)Cl)c1ccco1 (stereo not given)	21%	-12	10µM*	-3	-1%	20%
COc1ccc(CCNC(=O)CO/N=C/c2cc3c(cc2Br)OCO3)cc1OC	?	-13	1%	-4	3%	/
CC1(C)CC(=O)C(C=Nc2ccc(O)c(N=CC3=C(O)CC(C)(C)CC3=O)c2)=C(O)C1	?	15	10µM*	1	?	/
CN(C)c1cccc(C(=O)Nc2nc3ccccc3[nH]2)c1	-62%	44	-62%	15*	-2%	-14%
Cc1cccc(OCC(=O)Nc2ccccc2-c2ccccc2)c1	0%	0	3%	-1	4%	9%
CCC(C)(C)n1nnnc1C(c1ccc(OC)c(OC)c1)N1CCN(c2cccc(OC)c2)CC1 (stereo not given)	41%	-7	7.4µM*	-2	-7%	-2%
N#Cc1ccc(C(=O)OCCCc2cc3ccccc3c(=O)o2)cc1	43%	/	47%	/	/	/

Compound activity as filed in PubChem BioAssay.
